A selection: hits, their analogues and other compounds. The true share with any hit is near 14%.
FBPA Giardia inh = qHTS Assay for Inhibitors of Fructose-1,6-bisphosphate Aldolase from Giardia Lamblia; A8B2U2; purified Giardia FBPA; Potency, µM (doses to about 59.6 µM), without a hit: at the top dose activity, negative = inhibition, actives largely listed as inhibitors; 290,000 compounds, 0.71% hits; AID 2451, 2010; further: potency means the concentration at half of the fitted maximal effect; nearly all actives have a fitted effect of over 55% in size
Target sequence (A8B2U2 whole entry, looked up): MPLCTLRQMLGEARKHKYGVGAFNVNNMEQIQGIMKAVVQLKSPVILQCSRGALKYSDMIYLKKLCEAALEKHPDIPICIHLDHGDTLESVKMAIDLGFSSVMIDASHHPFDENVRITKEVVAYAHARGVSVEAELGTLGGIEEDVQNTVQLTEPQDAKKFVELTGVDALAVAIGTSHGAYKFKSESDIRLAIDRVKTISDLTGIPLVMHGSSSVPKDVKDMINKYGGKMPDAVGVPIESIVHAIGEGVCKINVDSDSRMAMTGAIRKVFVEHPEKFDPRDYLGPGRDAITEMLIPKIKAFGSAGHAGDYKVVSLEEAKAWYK
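40 nM FBPA preincubated 10 min at RT with compound (up to 57.5 uM final), then substrate plus GAPDH/TPI/NAD/arsenate coupling and diaphorase/resazurin added. Fluorescence read after 20 min at RT, 525/598 nm.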
Pf growth 48h = Primary qHTS for delayed death inhibitors of the malarial parasite plastid, 48 hour incubation | AID 504832, 2011 | Potency, µM (doses to about 28.7 µM), for inactives: at the top dose activity change, negative = inhibition, usual class: inhibitors | 310,000 compounds, 5.9% hits | P. falciparum luciferase growth in erythrocytes, 48 h; further: potency means the concentration at half of the fitted maximal effect
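First compound was added to culture medium, then infected red cells at 0.1% parasitemia and 2% hematocrit (final). After incubation at 37 C under 5% CO2, luciferase detection reagent was dispensed and light output recorded.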
HCMV antiviral = qHTS Assay for inhibitors of the human cytomegalovirus (HCMV); 410,000 compounds, 4.5% hits; activity change, negative = inhibition, % at 57.5 µM; HFF cells, HCMV-luciferase reporter, 72 h; stronger effect = lower value; in the data active means activity change below about -60%; inconclusive means no clear call, values can overlap the other calls; inactive means above about -39%
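Inhibition of viral replication was scored as loss of reporter luminescence in HFFs infected with HCMV-luciferase (MOI 1 PFU/cell) for 72 h; compounds tested at 2 doses, normalized to buffer and Salinomycin controls.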
Sm TGR inh = qHTS Assay for the Inhibitors of Schistosoma Mansoni Peroxiredoxins. 360,000 compounds, 3% hits. Schistosoma mansoni thioredoxin glutathione reductase (TGR), Q962Y6. purified TGR, DTNB reduction, TNB absorbance 405 nm. Potency, µM (series often up to 114 µM), for inactives: at the top dose activity change, negative = inhibition, hits mostly inhibitors; further: potency means the concentration at half of the fitted maximal effect; nearly all actives have a fitted effect of over 60% in size
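TGR 20 nM + NADPH 100 uM (dispensed conc.), cpd preinc 15 min RT; start with NADPH (500 uM addition) then DTNB (15 mM addition). Kinetic TNB absorbance, 405 nm filter. Four-parameter Hill fit across titration.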
Pf growth 96h = Primary qHTS for delayed death inhibitors of the malarial parasite plastid, 96 hour incubation; P. falciparum luciferase reporter growth, 96 h; Potency, µM (top dose mostly 28.7 µM), without a hit: top-dose activity change, negative = inhibition, hits mostly inhibitors; 320,000 compounds, 6.9% hits; further: potency means the concentration at half of the fitted maximal effect
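P. falciparum expressing integrated firefly luciferase grown in erythrocytes (2% hematocrit, 0.05% parasitemia final) with compounds for 96 hours at 37 C, 5% CO2. Growth inhibition read as loss of luminescence after adding luciferase detection reagent.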
* = called active by the depositor; ? = inconclusive; . = no result shown; ! = not active in a repeat; [ ] = remark or other dose. Unless noted, the call rests on the fitted dose curve; in most records, active means well fitted curve in the direction sought with a large enough effect; inconclusive means small, poorly fitted or top-dose-only effect, or another doubt; inactive means no such curve, though single readings can be large; an effect the other way counts as inactive or inconclusive. On the % scale 0 is the no-effect control and ±100 the full control effect.

SMILES	FBPA Giardia inh	Pf growth 48h	HCMV antiviral	Sm TGR inh	Pf growth 96h
CC(=O)c1cccc(NC(=O)CN2CCc3cc4c(cc3C2)OCCCO4)c1	-1.0%	17.8%	21.0	3.6%	?
O=C1NN=C(c2ccccc2)C1Cc1ccccc1 (stereo not given)	.	.	-18.5	.	.
CCOc1cc(C2C(C(=O)OC)=C(C)NC3=C2C(=O)c2ccccc23)c(Br)cc1OC (stereo not given)	.	.	2.1	14.6%	.
COc1ccccc1CN(C(=O)CNC(=O)c1ccco1)C(C(=O)NCC1CCCO1)c1ccc(OC)c(OC)c1 (stereo not given)	8.3%	0.0%	-3.2	0.1%	?
CCCN(C(=O)CCl)C1=CCCCC1	-6.4%	?	-100.4*	11.2µM*	-36.7%
O=C(O)CSc1nc2c(c(C(F)(F)F)n1)CCCC2	7.6%	19.8%	-96.0*!	4.3%	37.9%
COc1ccc(-c2csc(Nc3ccc(Oc4ccccc4)cc3)n2)cc1	.	.	-64.7*	.	.
Cc1ccc(-c2cc(C(=O)Nc3cc(C)ccc3C)[nH]n2)c(O)c1	-0.3%	?	-13.6	-3.5%	?
COC(=O)c1c(-c2ccccc2)noc1C	0.3%	5.0%	-76.2*	-4.7%[57.1 µM]	22.9%
CCn1c(=O)cc(SCC(=O)N(C)Cc2ccccc2)c2ccccc21	-1.7%	.	58.5	0.0%	?
CC(C)n1ncc2c(C(=O)N3CCN(Cc4ccc(Br)s4)CC3)cc(C3CC3)nc21	.	4.15µM*	-24.0	-28.3%	11.7µM*
CC(=O)N1CCc2cc(Br)cc(S(=O)(=O)N3CCCCC3)c21	-4.8%	2.62µM*	16.3	-0.5%	?
COc1cc(NC(=O)c2nnn(CC(=O)Nc3cc(C)ccc3C)c2N)cc(OC)c1	.	.	-69.5*	-1.7%	.
N#CCCn1c(=O)c(-c2ccc(F)cc2)nc2cnc(N3CCNCC3)nc21	4.5%	.	.	.	.
CN1/C(=C/C=C(C#N)C#N)C(C)(C)c2ccccc21	19.4%	75.9%	-10.2	5.6%	?
Cc1cc(C)cc(N2C(=O)CN(Cc3ccccc3)C2=S)c1	-0.1%	14.7µM*	17.5	11.3%	4.65µM*
Cc1ccc(-c2csc(=S)n2CC(=O)OCC(=O)NCc2ccco2)cc1	-0.6%	-4.3%	47.5	39.8µM*	.
Cc1onc(-c2ccccc2)c1C(=O)Nc1cc(C(F)(F)F)ccc1N1CCOCC1	5.5%	.	-34.1	9.9%[11.4 µM]	-8.9%
CN1CCN(CCc2ccc(Cl)c(Cl)c2)CC1	-19.9%	.	.	.	.
O=S(=O)(c1ccc(S(=O)(=O)N(Cc2ccccc2)Cc2ccco2)cc1)N1CCCC1	.	.	-39.6	.	.
CCc1nnc(NC(=O)COc2ccc(N(C)S(=O)(=O)c3ccc(C)cc3)cc2)s1	0.2%	-21.6%	-102.4*	8.7%	0.0%
CC1CCCCC12NC(=O)N(CC(=O)c1ccc(Cl)s1)C2=O (stereo not given)	.	-9.0%	?	-7.6%	-7.5%
C[N+](C)(C)CCN1CCc2ccccc21	.	.	-11.5	.	.
CCOC(=O)N/N=C1/C[C@@H](O)[C@@H](O)[C@@H]2[C@@H]3C(=O)N(C[C@@H]4CCCO4)C(=O)[C@H]3CC[C@@H]12	-1.6%[12.9 µM]	.	.	.	.
COc1ccc(NC(=O)Cc2cccc(F)c2)cc1S(=O)(=O)Nc1ccccc1Cl	-4.1%	?	-34.3	9.2%	?
SMILES	FBPA Giardia inh	Pf growth 48h	HCMV antiviral	Sm TGR inh	Pf growth 96h
COc1ccc(C)cc1NC(=O)C(=O)NCCc1csc(-c2ccc(C)cc2)n1	.	.	79.7	8.6%	.
C#CCOCCOCCOCCNc1nc(N2CCN(C(=O)[C@H](CO)n3cc([C@@H](N)C(C)C)nn3)CC2)nc(N2CCN(C(=O)[C@H](CO)n3cc([C@@H](N)C(C)C)nn3)CC2)n1	.	.	-21.1	.	.
CCn1c(=O)c([N+](=O)[O-])c(N2CCSCC2)c2ccccc21	11.5%	-15.1%	?	-0.5%	?
CCC1CN2CCc3cc(OC)c(OC)cc3C2CC1CC1NCCc2c1[nH]c1ccc(O)cc21 (stereo not given)	.	.	-98.9*	.	.
COc1cc2cc(NC(C)=O)cc(NCc3ccccc3)c2cc1OC	?	?	28.0	35.5µM*	1.4%
Cc1ccnc(N2CCC(C(=O)NNC(=O)COc3cccc4ccccc34)CC2)n1	3.5%	0.9%	-4.2	5.0%	?
COc1ccc(N(CC(=O)NCc2ccc(C)cc2)S(=O)(=O)c2c(C)noc2C)cc1	.	?	?	0.7%	2.33µM*
O=C(CCc1c[nH]c2ccccc12)N1CCCC1	-14.8%	12.6%	17.9	-2.1%	23.0%
CC1CCN(S(=O)(=O)c2ccc3c4c2CC(=O)N4CC(C)S3)CC1 (stereo not given)	?	8.28µM*	-31.2	-4.3%	11.9%
Cc1cc(NC(=O)CSc2nc(-c3cccc(F)c3)nc3c2c(=O)n(C)c(=O)n3C)no1	.	.	1.8	5.1%	.
COCC1CCN(C(=O)C2CCN(c3nc(-c4ccccc4)nc4c3CCC4)CC2)C1 (stereo not given)	2.2%	7.38µM*	-20.8	-31.8%	?
O=C(NCc1ccccc1)c1cnsn1	11.6%	-15.0%	-2.8	0.8%	1.31µM*
CC(=O)N=c1sc2cc(C)ccc2n1C	1.3%	82.5%	?	-1.3%	9.28µM*
CCOC(=O)c1sc(NC(=O)CSc2nnnn2-c2ccc(C)cc2)c(C(=O)OCC)c1C	5.9%	?	60.7	5.1%	5.22µM*
COc1cc(C(=O)OCCCN2CCCN(CCCOC(=O)c3cc(OC)c(OC)c(OC)c3)CC2)cc(OC)c1OC	-2.9%	9.53µM*	170.5	.	-15.1%
COc1cc(-c2cc(-c3ccccc3)nc(SCC(=O)Nc3nccs3)c2C#N)cc(OC)c1OC	.	1.17µM*	16.3	34.9%	?
O=C(Cn1ccc2cc(S(=O)(=O)N3CCCCCC3)ccc21)NCCc1ccccc1Cl	.	.	4.2	1.3%	.
COc1ccc(Cc2nnc(SCc3c(C)noc3C)n2C2CCCCC2)cc1OC	-0.4%	9.28µM*	25.4	-25.3%	?
COc1ccccc1NC(=O)NNC(=O)CCc1ccccc1	-0.6%	13.8%	39.3	0.7%	22.5%
Cc1nnc(SCC(=O)N(CCC#N)c2ccc3c(c2)OCCO3)s1	.	-23.8%	-26.3	-12.6%	?
CC(O)CNc1nc2ccccc2n1-c1ncnc2sc3c(c12)CCC3 (stereo not given)	2.3%	.	-27.0	-1.4%[11.4 µM]	4.15µM*
CCOC(=O)C1CCN(C(=O)CN(c2cc(Cl)ccc2OC)S(=O)(=O)c2ccccc2)CC1	.	14.7µM*	12.8	-10.7%	?
O=C1CSC(c2cccnc2)N1Cc1ccc(Cl)cc1 (stereo not given)	11.6%	-0.1%	?	-8.9%	19.6%
CC(C)(C)OC(=O)C[C@H]1C/C=C\C[C@@H](CC(=O)N(CCO)Cc2ccccc2)C(=O)N[C@H](Cc2c[nH]c3ccccc23)COC1=O	.	.	8.6	.	.

Source: PubChem (National Center for Advancing Translational Sciences (NCATS))
